# NPC1 prom act = activates the NPC1 promoter; Huh7 NPC1 promoter luciferase reporter, 24 h; Potency, µM (titrated, usually from 9.22 µM), for inactives: at the highest dose activation, usual class: activators; 320,000 compounds, 2.4% hits; AID 485313; further: % of control where 0% means no effect; nearly all actives have a fitted effect of over 60% in size
#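 Luciferase expression driven by the NPC1 promoter was measured in stably transfected Huh7 cells after a 24 h compound incubation, using a luciferase reagent and a luminescence read.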
# ELG1 genotox = induces genotoxicity in HEK293T cells with luciferase-tagged ELG1; HEK293T ELG1-luciferase reporter, luminescence, 16 h; Potency, µM (series often up to 46 µM), for inactives: at the top dose activity change, positive = activation, most hits filed as activators; 330,000 compounds, 1.3% hits; further: % of control where 0% means no effect; nearly all actives have a fitted effect of over 60% in size
#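 ELG1-luciferase HEK293T cells, 2,000/well; compound pinned in; 16 hr, 37 °C, 5% CO2; ONE-Glo, 30 min RT; luminescence on CCD imager.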
# Rab9 promoter act = activates the Rab9 promoter; 320,000 compounds, 2.8% hits; Huh7 Rab9 promoter-luciferase reporter, luminescence, 24 h; Potency, µM (top dose mostly 9.22 µM), for the others: top-dose activation, negative = inhibition, actives largely listed as activators; further: % of control where 0% means no effect; nearly all actives have a fitted effect of over 60% in size
#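 Steps: seed 1500 Huh7 Rab9-luc cells per well, rest 2 h at 37 °C; add compound in DMSO; incubate 24 h; add luciferase reagent, 10 min ambient; read luminescence.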
# FLuc modulator = firefly luciferase modulation, counter-screen for miR-21 project. P08659. purified FLuc, Km substrates, luminescence inhibition. Potency, µM (doses to about 57.5 µM), inactives show at the top dose activity change, negative = inhibition, usual class: inhibitors. 360,000 compounds, 6.9% hits;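 further: plate controls were vehicle for no effect and reference inhibitor for full effect; nearly all actives have a fitted effect of over 55% in size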
# Target sequence (P08659 whole entry, looked up): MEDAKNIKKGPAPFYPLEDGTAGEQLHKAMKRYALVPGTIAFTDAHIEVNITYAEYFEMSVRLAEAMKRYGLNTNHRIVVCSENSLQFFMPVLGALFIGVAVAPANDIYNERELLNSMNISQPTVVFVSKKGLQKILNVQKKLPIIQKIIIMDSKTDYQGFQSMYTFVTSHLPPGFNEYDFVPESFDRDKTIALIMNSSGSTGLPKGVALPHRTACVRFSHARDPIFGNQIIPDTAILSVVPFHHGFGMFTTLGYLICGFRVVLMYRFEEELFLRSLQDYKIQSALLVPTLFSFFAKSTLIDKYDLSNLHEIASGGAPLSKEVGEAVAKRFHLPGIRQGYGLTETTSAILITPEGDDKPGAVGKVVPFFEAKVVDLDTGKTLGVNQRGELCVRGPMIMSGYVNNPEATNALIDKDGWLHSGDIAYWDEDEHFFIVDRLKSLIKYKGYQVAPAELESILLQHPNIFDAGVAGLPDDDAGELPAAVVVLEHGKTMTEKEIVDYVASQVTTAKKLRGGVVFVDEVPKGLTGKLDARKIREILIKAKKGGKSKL
#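 Purified P. pyralis luciferase (10nM final) with 10uM D-luciferin and 10uM ATP (Km levels) in 50mM Tris acetate pH 7.5, 10mM Mg acetate, 0.01% Tween-20, 0.05% BSA; qHTS 6-point titration, ~60 µM downward; luminescence read.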
# SMN2 splice enh = SMN2 splice variant enhancement; Potency, µM (highest dose often 46.1 µM), inactives show at the top dose activity change, positive = activation, hits mostly activators; AID 1458; HEK293 SMN2-luciferase splicing reporter, luminescence, 30-36 h; 210,000 compounds, 2.8% hits; further: % of control where 0% means no effect; nearly all actives have a fitted effect of over 55% in size
#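 HEK293 cells carry an SMN2 […]–luciferase reporter in which exon 7 inclusion puts luciferase in frame. Cells were plated 10-12 h before compound addition, then incubated 30-36 h at 37C. ONE-Glo luminescence was read; sodium butyrate at 4.5 mM final served as control.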
# Luc counter = Kinase-Glo luciferase inhibition (counter-screen) | Q27757 | Kinase-Glo luciferase, ATP luminescence, 8 min | Potency, µM (series often up to 38.3 µM), for the others: at the top dose activity change, negative = inhibition, usual class: inhibitors | 200,000 compounds, 0.28% hits | AID 1379; further: on the % scale 0 is the no-effect control and ±100 the full control effect; nearly all actives have a fitted effect of over 60% in size
#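 Substrate mix (final 50 mM imidazole pH 7.2, 50 mM KCl, 7 mM MgCl2, 10 uM ATP, 0.01% Tween 20, 0.05% BSA) plus pin-tool compound, then Kinase-Glo detection mix; 8 min ambient, luminescence read.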
# * marks the source's active call; other numbers are inactive results; ? = inconclusive; . = not tested or not shown. Most compounds without a hit are left out; they make up all but 7.5% or so of the library. The call rests on the fitted dose curve; in most records, active means well fitted curve in the direction sought with a large enough effect; inconclusive means small, poorly fitted or top-dose-only effect, or another doubt; inactive means no such curve, though single readings can be large; an effect the other way counts as inactive or inconclusive. Potency means the concentration at half of the fitted maximal effect.
SMILES,NPC1 prom act,ELG1 genotox,Rab9 promoter act,FLuc modulator,SMN2 splice enh,Luc counter
CCS(=O)(=O)c1ccc2oc(Nc3ccccc3Cl)nc2c1,1.6µM*,5.2µM*,0.63µM*,9.5µM*,.,.
CC(=O)c1cccc(NC(=O)c2ccc(-c3ccccc3[N+](=O)[O-])o2)c1,?,?,3.2µM*,3.4µM*,10µM*,-2%
COc1ccc(C(=O)Nc2ccc(N3CCCC3)cc2)cc1,26%,?,?,7.6µM*,8%,-5%
Cc1ccc2oc(-c3ccccc3)c(C(=O)O)c(=O)c2c1,3.5µM*,?,?,21µM*,?,-3%
CCCCn1cc2c(c1-c1ccc(Cl)cc1)c(=O)n(C)c(=O)n2C,.,.,.,-13%,11%,.
Cc1ccc(-c2cc(C(=O)NNC(=O)c3csc(N4CCOCC4)n3)c3ccccc3n2)cc1,2%,-7%,13%,13µM*,.,.
COc1ccc(/C=N/N=C2/NC(=O)C(CC(=O)O)S2)cc1OS(=O)(=O)c1ccccc1 (stereo unspecified),-1%,1%,-7%,?,3%,2%
Cc1ccc(Cl)cc1NS(=O)(=O)c1cc2c3c(c1)CC(=O)N3CCC2,.,.,.,-12%,.,.
COc1cc(/C=N/NC(=O)c2cccnc2)ccc1OC(=O)c1ccco1,-5%,0%,1%,-20%,3%,-6%
O=C(Nc1ccccn1)c1ccc2ccccc2n1,?,?,4.5µM*,0.95µM*,11µM*,?
O=C(Cn1c(=O)oc2ccccc21)Nc1n[nH]c(=S)s1,0%,2%,4%,-2%,.,.
Cc1nc(NC(=O)Nc2ccc(Cl)cc2)sc1C,12%,10%,3.2µM*,?,?,0%
COc1cccc(NC(=O)c2oc3ccccc3c2NC(=O)c2ccc(OC(C)C)cc2)c1,.,.,.,2.7µM*,10%,.
CC(=O)c1ccc(NC(=O)/C=C/c2ccc(C)cc2)cc1,-5%,10%,-8%,?,12%,10%
CCN(CC(=O)Nc1ccc2c(c1)OCCO2)C(=O)/C=C/c1ccc(F)cc1,0%,?,27%,17µM*,23%,1%
CCc1ccc(C2C(C(=O)Nc3ccc(Cl)cc3)=C(C)Nc3ncnn32)cc1 (stereo unspecified),.,.,.,-6%,-6%,.
CC1=NN(c2cccc(F)c2)C(=O)/C1=C/c1ccc(N(C)C)cc1,11%,-3%,6%,5.4µM*,.,.
O=C(NNC(=O)c1ccccc1F)c1ccc(-c2ccc(Cl)cc2)o1,-1%,1%,-1%,?,.,.
COc1cc2c(C(=O)N3CCN(c4ccc(F)cc4)CC3)cn(CC(C)C)c(=O)c2cc1OC,.,.,.,-2%,7%,.
Cc1ccc(Sc2cnc3ccccc3n2)cc1,?,2.6µM*,3.5µM*,6.7µM*,?,0%
Brc1ccc(-n2cnc(-c3ccccc3)c2)cc1,1.4µM*,?,0.56µM*,0.95µM*,.,.
CCOc1ccc2nc(SCC(=O)c3ccccc3)sc2c1,16%,18µM*,29%,15µM*,16%,1%
COc1ccc(/C=C/C(=O)c2c(O)cc(C)oc2=O)c(OC)c1,3.5µM*,16µM*,1.8µM*,1.3µM*,-34%,?
Cc1ccc(NC(=O)c2cc(S(=O)(=O)N3CCc4ccccc43)cn2C)c(Cl)c1,.,.,.,-8%,.,.
O=C(Nc1ccc(NC(=O)c2cccs2)cc1Cl)c1ccco1,?,?,?,-5%,.,?
CC(C)C(=O)Nc1nnc(NC(=S)Nc2ccccc2)s1,?,?,4.5µM*,21µM*,30%,-1%
COc1ccc(C2(c3ccc(OC)cc3)NC(=O)N(CC(=O)N3CCOCC3)C2=O)cc1,-1%,2%,-3%,1%,.,.
Oc1[nH]c2ccccc2c1C1=NCCCCC1,-3%,0%,-6%,?,.,-2%
COC(=O)c1ccccc1NC(=O)C1CCN(C(=O)N2CC(C)Oc3ccccc32)CC1 (stereo unspecified),.,.,.,4.8µM*,.,.

# Screening results: PubChem BioAssay, National Center for Advancing Translational Sciences (NCATS)
